From PubChem BioAssay
AGP1-GFP MLPCN: yeast TOR pathway AGP1-GFP modulation; S. cerevisiae AGP1-GFP multiplex flow cytometry, 3 h; GFP as percent of DMSO wells; actives 0.02% (n = 320,000); GFP response vs DMSO, % at 10 µM;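 active = GFP response relative to DMSO above a set limit, near screen average plus 3 SD, cut at about 150% in these data; inconclusive = fewer than 70 cells counted for the yeast strain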;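 note: median GFP channel fluorescence of the gated AGP1 strain per well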
Myeloid diff 2: myeloid differentiation induction | ER-HoxA9 myeloid progenitors, lysozyme-GFP differentiation, flow cytometry | calls only at 10 µM | actives 1% (n = 360,000);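 active = normalized GFP-positive differentiation at or above the plate's own cutoff, the solvent-only control mean plus 3 SD; inconclusive = no clear call, values can overlap the other calls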;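 note: cells exposed to compound for four days before flow analysis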
RPL19A-GFP yeast: modulators of TOR pathway RPL19A-GFP in S. cerevisiae. AID 2025. S. cerevisiae RPL19A-GFP strain, flow cytometry, 3 h; hits give low values. percent response vs DMSO, % at 10 µM. actives 0.3% (n = 330,000);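 active = percent response vs DMSO below 50%; inconclusive = fewer than 70 events counted for the yeast strain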;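 note: median channel GFP fluorescence of the barcoded RPL19A-GFP strain; ratio of sample median GFP to plate DMSO average so 100% = DMSO; lower means less RPL19A-GFP as with rapamycin TOR inhibition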
MEP2 TOR yeast: alters MEP2-GFP fluorescence in TOR pathway yeast screen; actives 0.51% (n = 330,000); S. cerevisiae MEP2-GFP strain, flow cytometry GFP, 3 h; 100% = DMSO control level; GFP response vs DMSO, % at 10 µM;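 active = GFP response versus DMSO above a set limit, roughly screen mean plus 3 SD, cut at about 180% in these data; inconclusive = fewer than 70 cells counted for a yeast strain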;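 note: median GFP fluorescence of the barcode-gated MEP2-GFP cells per well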
LAP4 TOR yeast: modulators of TOR pathway LAP4-GFP in S. cerevisiae; GFP response vs DMSO, % at 10 µM; S. cerevisiae LAP4-GFP multiplex, flow cytometry GFP, 3 h; median GFP as percent of DMSO wells; actives 0.34% (n = 320,000);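 active = GFP response vs DMSO above a set limit, about the screen mean plus 3 SD, cut at about 150% in these data; inconclusive = under 70 cell events counted for the yeast strain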
CIT2 TOR yeast: modulators of TOR pathway CIT2-GFP in S. cerevisiae. S. cerevisiae CIT2-GFP strain, flow cytometry, 3 h; 100 means same as DMSO wells. GFP response vs DMSO, % at 10 µM. actives 0.065% (n = 320,000);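 active = GFP response relative to DMSO above a set limit, near the screen mean plus 3 SD, cut at about 150% in these data; inconclusive = Fewer than 70 cells measured for a yeast strain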;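 note: ratio of well median GFP fluorescence to mean of DMSO wells on the plate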
Numbers without * were called inactive; [ ] = another dose, or the depositor's remark. An excerpt weighted towards active compounds, which were near 1.8% of everything screened.

Screening O=C(NNC(=O)c1ccc(O)c(Cl)c1)c1cccc(S(=O)(=O)N2CCOCC2)c1 returned AGP1-GFP MLPCN 96, Myeloid diff 2 inactive, RPL19A-GFP yeast 99, MEP2 TOR yeast 103, LAP4 TOR yeast 99 and CIT2 TOR yeast 108.
CCc1ccc2nc(SCC(=O)NCC3CCCO3)c(C#N)cc2c1 (configuration not stated) was read as AGP1-GFP MLPCN 110, Myeloid diff 2 inactive, RPL19A-GFP yeast 106, MEP2 TOR yeast 102, LAP4 TOR yeast 108 and CIT2 TOR yeast 110.
Screening Cc1cc(=O)[nH]c2ccc(S(=O)(=O)Nc3ccccc3)cc12 returned AGP1-GFP MLPCN 109, Myeloid diff 2 inactive, RPL19A-GFP yeast 108, MEP2 TOR yeast 110, LAP4 TOR yeast 101 and CIT2 TOR yeast 112.
CS/C(N)=N/N=C/c1ccc2c(c1)OCO2 was read as AGP1-GFP MLPCN 147, Myeloid diff 2 inactive, RPL19A-GFP yeast 77, MEP2 TOR yeast 337*, LAP4 TOR yeast 155* and CIT2 TOR yeast 132.
For Cc1ccc(S(=O)(=O)CCC(=O)c2cccc([N+](=O)[O-])c2)cc1 the results were AGP1-GFP MLPCN 122, Myeloid diff 2 inactive, RPL19A-GFP yeast 95, MEP2 TOR yeast 107, LAP4 TOR yeast 108 and CIT2 TOR yeast 161*[may fluoresce green].
C[C@H]1C=C(C(=O)N2CCOCC2)O[C@@H](OCc2ccc(CO)cc2)C1 was read as Myeloid diff 2 active.
For COc1cc2c(cc1OC)C1(Nc3c-2c(C)nn3-c2ccccc2)C(=O)Nc2ccccc21 (configuration not stated) the results were AGP1-GFP MLPCN 85, Myeloid diff 2 active, RPL19A-GFP yeast 97, MEP2 TOR yeast 100, LAP4 TOR yeast 103 and CIT2 TOR yeast 95.
COc1ccc(C2=NN(CCC(=O)NCc3ccc4c(c3)OCO4)C(=O)CC2)cc1 was read as AGP1-GFP MLPCN 66, Myeloid diff 2 inactive, RPL19A-GFP yeast 113, MEP2 TOR yeast 86, LAP4 TOR yeast 68 and CIT2 TOR yeast 101.
N#Cc1ccccc1NC(=O)COc1ccc2c(c1)OCO2 was read as AGP1-GFP MLPCN 96, Myeloid diff 2 inactive, RPL19A-GFP yeast 106, MEP2 TOR yeast 108, LAP4 TOR yeast 103 and CIT2 TOR yeast 103.
COCCNC(=O)c1c(N)n(CCCn2ccnc2)c2nc3ccccc3nc12 was read as AGP1-GFP MLPCN inconclusive, Myeloid diff 2 inactive, RPL19A-GFP yeast 44*[may fluoresce violet], MEP2 TOR yeast 224*[may fluoresce violet], LAP4 TOR yeast 79 and CIT2 TOR yeast inconclusive.
For CCOc1ccccc1NC(=O)Nc1ccc2c(c1)CCC2 the results were AGP1-GFP MLPCN 115, Myeloid diff 2 active, RPL19A-GFP yeast 111, MEP2 TOR yeast 113, LAP4 TOR yeast 115 and CIT2 TOR yeast 109.
For O=C(Cn1c(=O)cnc2ccccc21)NC1CCC(O)CC1 (configuration not stated) the results were AGP1-GFP MLPCN inconclusive, Myeloid diff 2 inactive, RPL19A-GFP yeast 47*[may fluoresce violet], MEP2 TOR yeast 122, LAP4 TOR yeast 66 and CIT2 TOR yeast inconclusive.
Screening CC(Oc1ccccc1)C(=O)NNC(=O)c1cccs1 (configuration not stated) returned AGP1-GFP MLPCN 99, Myeloid diff 2 active, RPL19A-GFP yeast 98, MEP2 TOR yeast 97, LAP4 TOR yeast 105 and CIT2 TOR yeast 101.
CSc1nn2c(C)c(C)c(C)nc2c1C#N was read as AGP1-GFP MLPCN 103, Myeloid diff 2 inactive, RPL19A-GFP yeast 96, MEP2 TOR yeast 101, LAP4 TOR yeast 103 and CIT2 TOR yeast 100.
`CCN(C[C@H]1N[C@@](CC)(C(=O)OC)[C@H]2C(=O)N(Cc3ccccc3)C(=O)[C@@H]12)C(=O)Nc1ccc(C)cc1` gave AGP1-GFP MLPCN 108, Myeloid diff 2 active, RPL19A-GFP yeast 104, MEP2 TOR yeast 103, LAP4 TOR yeast 98 and CIT2 TOR yeast 111.
For O=C(O)c1cc(-c2ccc(/C=C3/SC(=S)N(Cc4ccccc4)C3=O)o2)ccc1Cl the results were Myeloid diff 2 active.
C[C@H](NC(=O)N1CCn2c1nc1ccccc12)C(=O)NCc1ccco1 was read as AGP1-GFP MLPCN 109, Myeloid diff 2 inactive, RPL19A-GFP yeast 105, MEP2 TOR yeast 100, LAP4 TOR yeast 105 and CIT2 TOR yeast 104.
For COc1cc(/C=N/NS(=O)(=O)c2ccc(Br)cc2)ccc1O the results were AGP1-GFP MLPCN 93, Myeloid diff 2 inactive, RPL19A-GFP yeast 108, MEP2 TOR yeast 101, LAP4 TOR yeast 65 and CIT2 TOR yeast 115.
`Cc1nc2n[nH]c(N)c2c2c1CCCC2` gave AGP1-GFP MLPCN 99, Myeloid diff 2 inactive, RPL19A-GFP yeast 90, MEP2 TOR yeast 96, LAP4 TOR yeast 100 and CIT2 TOR yeast 98.
Screening CCn1cc(C(=O)NC(C)CCc2ccccc2)c(=O)c2cc(S(=O)(=O)N(C)C)ccc21 (configuration not stated) returned AGP1-GFP MLPCN 70, Myeloid diff 2 inactive, RPL19A-GFP yeast 102, MEP2 TOR yeast 117, LAP4 TOR yeast 98 and CIT2 TOR yeast 92.
O=C(Nc1ccc(S(=O)(=O)N2CCCC2)cc1)c1ccc(CN2CCOCC2)cc1 was read as AGP1-GFP MLPCN 19, Myeloid diff 2 inactive, RPL19A-GFP yeast 58, MEP2 TOR yeast 483*[may fluoresce violet], LAP4 TOR yeast 105 and CIT2 TOR yeast inconclusive.
For O=C(c1ccc([N+](=O)[O-])s1)N1CCc2ccccc21 the results were AGP1-GFP MLPCN 91, Myeloid diff 2 active, RPL19A-GFP yeast 101, MEP2 TOR yeast 96, LAP4 TOR yeast 96 and CIT2 TOR yeast 105.
`N=c1c(C(=O)NCc2ccco2)cc2c(=O)n3ccccc3nc2n1CCc1ccccc1` gave AGP1-GFP MLPCN 74, Myeloid diff 2 inactive, RPL19A-GFP yeast 48*, MEP2 TOR yeast 325*, LAP4 TOR yeast 93 and CIT2 TOR yeast 89.
For C=CCn1c(=O)/c(=C2/SC(C)=C(C)N2CC)s/c1=C1/C(=O)N(CC)C(=S)N1c1ccccc1 the results were AGP1-GFP MLPCN 110, Myeloid diff 2 active, RPL19A-GFP yeast 105, MEP2 TOR yeast 103, LAP4 TOR yeast 100 and CIT2 TOR yeast 118.
CC1(C)Cc2c(sc(NC(=O)c3ccc(S(=O)(=O)N4CCCCCC4)cc3)c2C(N)=O)C(C)(C)N1 was read as AGP1-GFP MLPCN inconclusive, Myeloid diff 2 inactive, RPL19A-GFP yeast 99, MEP2 TOR yeast 92, LAP4 TOR yeast 88 and CIT2 TOR yeast 93.
For CNC[C@H](CC1CCCCC1)NC[C@H](CO)NCC1(c2ccccc2)CC1 the results were AGP1-GFP MLPCN 82, Myeloid diff 2 inactive, RPL19A-GFP yeast 103, MEP2 TOR yeast 92, LAP4 TOR yeast 113 and CIT2 TOR yeast 70.
